Results reported in PubChem BioAssay (Tox21).
Records with an inconclusive call do not appear. A number with no mark means an inactive call. The source made the active and inactive calls. The call rests on the fitted dose curve; in most records, active means well fitted inhibition curve with a large enough effect in the repeat runs; inconclusive means weak or mixed curves; inactive means no such curve, though single readings can be large or run the other way.

Target: Cytochrome P450 2C9 (Homo sapiens) (UniProt P11712)
Sequence (P11712 whole entry, looked up): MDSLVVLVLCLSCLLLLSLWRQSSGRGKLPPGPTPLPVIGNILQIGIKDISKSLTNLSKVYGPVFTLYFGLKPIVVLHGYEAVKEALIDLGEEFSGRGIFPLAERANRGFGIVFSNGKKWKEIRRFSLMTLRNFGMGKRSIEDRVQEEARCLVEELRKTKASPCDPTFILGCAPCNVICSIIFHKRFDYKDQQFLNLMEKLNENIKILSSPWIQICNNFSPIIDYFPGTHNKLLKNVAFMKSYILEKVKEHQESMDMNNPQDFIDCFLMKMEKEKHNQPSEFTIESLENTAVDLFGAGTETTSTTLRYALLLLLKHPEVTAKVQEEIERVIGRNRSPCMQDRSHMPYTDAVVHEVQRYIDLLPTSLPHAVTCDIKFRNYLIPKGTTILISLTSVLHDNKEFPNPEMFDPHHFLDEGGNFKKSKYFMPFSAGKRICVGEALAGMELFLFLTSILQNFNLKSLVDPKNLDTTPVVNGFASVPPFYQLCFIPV
Assay: Cytochrome P450 Family 2 Subfamily C Member 9 (CYP2C9) small molecule antagonists: luciferase reporter qHTS assay (AID 1671198); further: nearly all actives have a fitted effect of over 50% in size
Settings: P450-Glo CYP2C9 enzyme assay, luciferin luminescence; series mostly up to 115 µM; activity change, negative = inhibition: at the top concentration
From the text: U.S. Tox21 Program National Center for Advancing Translational Sciences [NCATS] U.S. Environmental Protection Agency [EPA] National Institutes of Environmental Health Sciences [NIEHS] National Toxicology Program [NTP] U.S. Food and Drug Administration [FDA] Tox21 Assay Overview: Cytochrome P450 (CYP) enzymes are membrane-bound hemeproteins that play a key role in metabolism of drugs and xenobiotics. Evaluation of the effect of chemicals on CYP isozymes is useful to minimize the adverse drug reactions and toxicities in drug development process. Tox21 chemicals were tested for their effect on CYP enzyme activities by using P450-Glo (TM) screening systems (Promega Corporation, Madison, WI). These systems provide a luminescent method containing proluciferin substrates and are converted to luciferin products by CYP isozymes. The luciferin products formed are detected with a luciferin detection reagent, and the amount of light produced is proportional to CYP activity. P450-Glo (TM) CYP2C9 screening system (Catalog. No. V9790) was used to detect the compounds that interfere in CYP2C9 activity.
Tox21 Assay Protocol Summary: Two ul of enzyme-substrate mix was dispensed into medium binding white/solid 1536-well plates (Greiner Bio-One North America Inc., Monroe, NC) using a BioRaptr Flying Reagent Dispenser (FRD, Beckman Coulter, Brea, CA). […] The assay plates were incubated at room temperature for 10 min. Then 2 ul of NADPH regeneration solution was added to each well of the assay plates using an FRD and incubated at 37C for 1 h. The reaction was stopped by adding 4 ul of detection reagent using an FRD and after 20 min incubation at room temperature the luminescence signal was measured using a ViewLux plate reader (Perkin Elmer, Shelton, CT). Data were expressed as relative luminescence units.
On the % scale 0 is the no-effect control and ±100 the full control effect; potency means the concentration at half of the fitted maximal effect.

| Structure (SMILES) | activity change, negative = inhibition | Potency |
| --- | --- | --- |
| COC(=O)Cc1cccc2ccccc12 | 58.4% | – |
| O=C(O)c1ccccc1[N+](=O)[O-] | 0.915% | – |
| Cc1cc(C)n(CO)n1 | -2.94% | – |
| O=Cc1ccc(Cl)c([N+](=O)[O-])c1 | – | 71 µM (active) |
| Cc1ccccc1CCO | -2.65% | – |
| N#C[C@@H]1CC(F)(F)CN1C(=O)CNC1CC2CCC(C1)N2c1ncccn1 (stereo not given in full) | – | 35.6 µM (active) |
| CCCCOC(=O)CC#N | – | 7.44 µM (active) |
| CC(C)NC(=O)c1ccccc1N | -7.9% | – |
| Cc1ccc2c(Cl)cc(Cl)c(O)c2n1 | 1.76% [at 53 µM] | – |
| O=c1c2ccccc2oc2ccccc12 | – | 39.9 µM (active) |
| Cc1ccc(NC=O)c(C)c1 | -17.3% | – |
| Cc1cc(C)c(C)c(O)c1 | 0.143% | – |
| C=CC(O)CCCCC (stereo not given) | 1.01% | – |
| N#Cc1ccc(CC(=O)c2cccc(C(F)(F)F)c2)cc1 | – | 35.6 µM (active) |
| Cc1c(Cl)cccc1Nc1ccccc1C(=O)O | – | 17.4 µM (active) |
| Clc1cccc(C(c2ccc3nc[nH]c3c2)n2ccnc2)c1 (stereo not given) | – | 8.71 µM (active) |
| CCCCCCCCC(=O)OCC(C)OC(=O)CCCCCCCC (stereo not given) | – | 59.1 µM (active) |
| CCCC1CCCC(=O)O1 (stereo not given) | – | 39.9 µM (active) |
| C=CC(=O)NC(C)(C)C | -14.3% | – |
| CCN(CCCCOC(=O)c1ccc(OC)c(OC)c1)C(C)Cc1ccc(OC)cc1 (stereo not given) | -2.14% [at 53 µM] | – |

| Structure (SMILES) | activity change, negative = inhibition | Potency |
| --- | --- | --- |
| Nc1cccc2c(=O)[nH][nH]c(=O)c12 | -10.6% | – |
| Nc1ccc(F)cc1F | -0.206% | – |
| CCCCCCCCCCCCN1CCOCC1 | -7.05% | – |
| CC(CC(C#N)(c1ccccc1)C(C)C)N(C)C (stereo not given) | -17.1% [at 53 µM] | – |
| O=C(Cl)c1ccc(F)c(Cl)c1 | -17.4% | – |
| COc1cc(C)c(Cc2cnc(N)nc2N)cc1OC | -13.3% [at 53 µM] | – |
| O=C(C1CCCCC1)N1CC(=O)N2CCCc3ccccc3C2C1 (stereo not given) | – | 13.8 µM (active) |
| O=S(=O)(O)c1cc(Cl)c(Cl)cc1Cl | – | 31.7 µM (active) |
| CCc1ccc(C(=O)C(C)CN2CCCCC2)cc1 (stereo not given) | 2.23% [at 53 µM] | – |
| NCCOCCOCCN | -9.56% | – |
| c1ccc(-c2ccc(-c3ccccc3)cc2)cc1 | -16.3% [at 23.6 µM] | – |
| OCCCO | -5.8% | – |
| CCCOC(C)=O | -4.75% | – |
| C1CCN(CN2CCCCC2)CC1 | -15.7% | – |
| CC[C@H](NC(C)C)[C@H](O)c1ccc(O)c2[nH]c(=O)ccc12 | -14.4% [at 53 µM] | – |
| Cc1ccc(NC(=O)c2ccc(CN3CCN(C)CC3)cc2)cc1Nc1nccc(-c2cccnc2)n1 | -13.5% [at 53 µM] | – |
| CC(C(=O)O)c1ccc2c(c1)Cc1cccnc1O2 (stereo not given) | -7.48% [at 53 µM] | – |
| CCOC(=O)CC(O)(CC(=O)OCC)C(=O)OCC | – | 8.94 µM (active) |
| CCCCCCCCCCCCCCCCN | 21.6% [at 53 µM] | – |
| O=C(NC1CCN(CCc2c[nH]c3ccccc23)CC1)c1ccccc1 | -23.9% [at 53 µM] | – |
